GALK inhibitor: galactokinase (human) inhibition; Purified GALK, Kinase-Glo residual ATP luminescence; Potency, µM (highest dose often 57.5 µM), for the others: top-dose activity change, negative = inhibition, most hits filed as inhibitors; hit rate 0.007% among 270,000; AID 1868; also: potency is read from the fitted curve at half-maximal effect
Target sequence (P51570 whole entry, looked up): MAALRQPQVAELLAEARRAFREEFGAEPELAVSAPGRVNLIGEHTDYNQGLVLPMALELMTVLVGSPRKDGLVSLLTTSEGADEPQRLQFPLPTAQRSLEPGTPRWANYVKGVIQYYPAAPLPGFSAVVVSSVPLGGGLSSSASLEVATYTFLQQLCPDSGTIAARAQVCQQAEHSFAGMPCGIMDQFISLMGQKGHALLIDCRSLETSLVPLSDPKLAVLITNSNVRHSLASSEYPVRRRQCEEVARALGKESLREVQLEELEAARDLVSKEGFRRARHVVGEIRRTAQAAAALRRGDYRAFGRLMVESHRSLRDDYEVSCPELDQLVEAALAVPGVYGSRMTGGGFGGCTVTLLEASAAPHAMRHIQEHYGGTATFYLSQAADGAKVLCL
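Luminescence from leftover ATP (Ultra-Glo luciferase/luciferin) served as read-out after a 1 h room-temperature reaction of 5 nM GALK with 35 uM ATP and 100 uM galactose.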
TrxR1 substrate: is turned over as a substrate by rat TrxR1; Potency, µM (titrated, usually from 114 µM), inactives show at the top dose activity change, negative = substrate turnover; AID 588456; O89049; hit rate 0.01% among 390,000; purified TrxR1 substrate turnover, NADPH consumption readout; also: potency is read from the fitted curve at half-maximal effect; nearly all actives have a fitted effect of over 50% in size
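Rat TrxR1, dispensed at 90 nM, was prereduced with 400 uM NADPH (final) for 5 min at ~22 deg C, then incubated with compound 15 min before 400 uM selenite. A first-read NADPH fluorescence drop versus no-compound background flagged substrates.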
VP16 counter: inhibits Gal4-VP16 luciferase reporter, ROR gamma counter-screen. Drosophila S2 Gal4-VP16 UAS-luciferase, luminescence, 20 h. Potency, µM (highest dose often 53.6 µM), for inactives: at the top dose activity, negative = inhibition, most hits filed as inhibitors. hit rate 3.5% among 310,000. AID 2546;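 also: Gal4-VP16 expression switched on by copper sulfate through the metallothionein promoter; potency is read from the fitted curve at half-maximal effect; nearly all actives have a fitted effect of over 50% in size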
RORg inh: ROR gamma (mouse) transcription inhibition; hit rate 5.4% among 310,000; AID 2551; P51450; Potency, µM (doses to about 53.6 µM), without a hit: at the highest dose activity change, negative = inhibition, actives largely listed as inhibitors; Drosophila S2 Gal4-RORgamma UAS-luciferase reporter, 20 h; also: potency is read from the fitted curve at half-maximal effect; nearly all actives have a fitted effect of over 60% in size
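Stably transfected Drosophila Schneider cells are the test system, with ROR gamma fused to Gal4 and luciferase under UAS control; luminescence is read after 20 hr of 700 uM copper sulfate induction at ambient temperature.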
Coupling enz: coupling enzyme interference in Giardia aldolase counter-screen; coupling enzyme system counterscreen, AmpLite Red fluorescence; activity change, negative = inhibition, % at 58.2 µM, hits read low; hit rate 0.67% among 290,000; AID 2472; in the data active = activity change below about -30%
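Fluorescence at 525 nm excitation and 598 nm emission measured inhibition of the coupled detection system without aldolase. Compounds (at 57.5 uM final) were preincubated 10 min at room temperature with coupling enzyme reagent before a 20 min substrate/AmpLite Red step.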
rTrxR1 inhibitor: blocks rat thioredoxin reductase 1. recombinant rTrxR1, NADPH fluorescence consumption, selenite substrate. Potency, µM (titrated, usually from 114 µM), without a hit: top-dose activity change, negative = inhibition, usual class: inhibitors. hit rate 1% among 390,000; also: potency is read from the fitted curve at half-maximal effect; nearly all actives have a fitted effect of over 65% in size
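Rat TrxR1 (90 nM in the dispensed reagent) was pre-reduced with 400 uM NADPH for 5 min at room temperature, then incubated with compound for 15 min. After 400 uM selenite was added, NADPH fluorescence (Ex 340/Em 450 nm) was followed for 8 min.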
The depositor's hits bear a star; i = inactive; ? = inconclusive; nt = no result given; ! = repeats disagree; [ ] = remark or other dose. In the library only some 5.9% were active in any assay of this set; here they are far more common. Unless noted, calls follow the shape of the dose curve; as a rule, active = well fitted curve in the direction sought with a large enough effect; inconclusive = small, poorly fitted or top-dose-only effect, or another doubt; inactive = no such curve, though single readings can be large; an effect the other way counts as inactive or inconclusive. % is scaled to controls: 0 for no effect and ±100 for the full control effect.

SMILES | GALK inhibitor | TrxR1 substrate | VP16 counter | RORg inh | Coupling enz | rTrxR1 inhibitor
O=C(Nc1ccccc1Cl)OCc1cncs1 | 8% | 8% | -2% | 12% | 5 | 14%
O=C(NC(=S)N1CCCc2ccccc21)c1ccc([N+](=O)[O-])cc1 | 1% | -4% | 6.3µM* | ? | -13 | -8%
CC(C)CNC(=S)NNC(=O)c1csc2c1CCCC2 | 0% | 2%[57.1 µM] | ? | 7.1µM* | 4 | -17%[57.1 µM]
C/C(=N\Nc1ccccc1)c1c(O)cc(C)oc1=O | -1% | -3% | -13% | 10% | -1 | -15%
O=C1CS/C(=C/C(=O)c2cccc(Cl)c2)N1 | 1% | -7% | ? | 5.6µM* | 7 | 18%
Cc1cc(C)n(-c2nc(C)nc(N)n2)n1 | -1% | 1% | -19% | 14µM* | 1 | -6%
CCN1CCc2nc(NC(=O)c3ccccc3)sc2C1 | 3% | -3% | 11µM* | 14µM* | -3 | 3%
CCN1C(=O)c2cccc3c(S(=O)(=O)NCc4ccccn4)ccc1c23 | -2% | 20%[57.1 µM] | -15% | 2% | -1 | 13%[57.1 µM]
O=C(CCOc1ccccc1)Nc1ccc(Br)cc1 | -6% | -2% | 1% | 0% | 1 | 7%[57.1 µM]
O=S(=O)(N/N=C1\CCCc2ccccc21)c1ccccc1 | nt | -5% | nt | nt | nt | 4%
CCOC(=O)C(C#N)=C1CCN(Cc2ccccc2)CC1 | 3% | 3%[2.29 µM] | -12% | -8% | 1 | 22%[2.29 µM]
CCC(=O)Nc1cc(C)c(NC(=O)c2ccccc2OC)cn1 | 5% | 3% | 2% | 7% | 0 | 4%
CCCN1CNC(=S)N(c2cccc(C)c2)C1 | 7% | -1% | -24% | 11µM* | 3 | -9%
CCc1ccc(C(=O)Nc2nc(C)cs2)s1 | 4% | 5% | 11µM* | 7.1µM* | -6 | 16%
Cn1c(=N)n(CC(=O)c2ccccc2)c2ccccc21 | -3% | 7% | 11µM* | 8.9µM* | -2 | 30%
Cc1[nH]n(-c2ccccc2)c(=O)c1Sc1ccc(Cl)cc1 | 3% | -3% | -11% | 31% | 0 | 15%
COc1ccc(-n2c(SCC(=O)c3ccc[nH]3)nnc2-c2ccccc2)cc1 | 2% | -10% | -1% | -16% | 5 | -21%
CC(Oc1ccc(Cl)cc1Cl)C(=O)Nc1ccncc1 (stereo not drawn) | 0% | 3% | 20µM* | -29% | 3 | 11%
COc1ccc(CCNC(=O)COC(=O)c2cccs2)cc1OC | 1% | 1% | -2% | 8% | 0 | 16%
Cc1ccc(C(=O)N/N=C\c2cccn2C)cn1 | 0% | -18% | ? | 11µM* | -6 | -11%
Cc1cccc(CC2S/C(=N/c3ccccn3)NC2=O)c1 (stereo not drawn) | 0% | 17%[57.1 µM] | ? | 1.3µM* | 1 | 23%[57.1 µM]
CCCCn1c(-c2csc(C(C)C)c2)n[nH]c1=S | 2% | -3% | ? | 4µM* | 2 | -9%
CCOC(=O)Cc1cc(=O)n2[nH]cc(-c3ccc(Cl)cc3)c2n1 | 2% | 12%[57.1 µM] | ? | 11µM* | 5 | 11%[57.1 µM]
Cc1nn(-c2ccccc2)c2sc(C(=O)NNC(=O)COc3cccc4ccccc34)cc12 | -2% | 2% | ? | 8.9µM* | -4 | 20%
Cc1ccc(C)c(-c2cc(C(=O)Nc3sc(C)c(C)c3C(N)=O)c3ccccc3n2)c1 | 5% | -2% | -4% | 16% | -7 | 18%
SMILES | GALK inhibitor | TrxR1 substrate | VP16 counter | RORg inh | Coupling enz | rTrxR1 inhibitor
COC(=O)c1ccc(C2Nc3c(C)cccc3-c3cc(C)nn32)cc1 (stereo not drawn) | nt | -4% | nt | nt | nt | 5%
Cc1cccc(CSc2nnc(CCCCCN)o2)c1 | nt | 8%[11.4 µM] | nt | nt | nt | 2%
O=C(NNS(=O)(=O)c1ccc(F)cc1)c1cnn(-c2ccccc2)c1C(F)(F)F | 0% | -4% | 13µM* | ? | 17 | 15%
S=C(Nc1ccc(Oc2ccccc2)cc1)NC1CCCC1 | -1% | 5%[57.1 µM] | 5µM* | 5µM* | 3 | 6%[57.1 µM]
CC(C)c1ccc(NC(=O)CSc2n[nH]c(=O)n2-c2ccc3c(c2)OCCO3)cc1 | nt | -9% | -2% | ? | -1 | 0%
COc1ccc2c(c1)CCc1cc(C(=O)O)sc1-2 | -2% | i | -7% | 18% | 0 | 45µM*
Cc1ccc(O)c(C(=O)CC(=O)c2ccc(Cl)cc2)c1 | -4% | 0% | 5µM* | 3.5µM* | -1 | 8%
Cc1ccc(NC(=S)N2CCOCC2)cc1 | 2% | 11% | 2% | -28% | 2 | 8%
COc1cccc(Cn2c(NCC(C)C)nc3c2c(=O)n(C)c(=O)n3C)c1 | -1% | 10% | ? | 26% | 0 | 18%
O=[N+]([O-])c1cccc(NC(=S)Nc2nc(-c3ccc(Cl)cc3Cl)cs2)c1 | -8% | nt | 3.2µM* | 2µM* | nt | nt
O=C(O)/C=C/C(=O)N1N=C(c2ccco2)CC1c1ccco1 (stereo not drawn) | -1% | 15%[57.1 µM] | 2% | 13% | 3 | 15%[57.1 µM]
Cc1nc(-c2ccc(C(=O)Nc3ccccc3F)cc2)cs1 | 14% | 6%[57.1 µM] | 8.9µM* | 8.9µM* | 2 | 5%[57.1 µM]
CC(C)NC(=O)N(Cc1ccccc1)Cc1cccs1 | 9% | -18%[57.1 µM] | 11% | -2% | 4 | 18%[57.1 µM]
CSCC[C@H](NC(=O)[C@@H]1Cc2ccccc2CN1)C(=O)NC1CCCCC1 | 0% | 2% | 7% | 14% | 2 | 9%
COc1cc(/C=N/n2c(COc3ccccc3)n[nH]c2=S)cc(Br)c1O | nt | 11%[57.1 µM] | -21% | -38% | 4 | -10%[57.1 µM]
COc1ccccc1-c1cc(C(F)(F)F)nc(N2CCCCC2)n1 | -1% | 13%[57.1 µM] | -8% | 8% | -5 | 21%[57.1 µM]
O=C(/C=C/c1ccco1)NC(=S)Nc1ccccc1 | 5% | -12% | 3.2µM* | 7.1µM* | 1 | 45µM*
Cc1ccc(-n2c(-c3ccncc3)n[nH]c2=S)c(C)c1 | 0% | 3% | ? | 11µM* | 2 | -10%
CCc1ccc(NC(=S)NC(=O)c2c(-c3ccccc3Cl)noc2C)cc1 | 0% | 6%[57.1 µM] | ? | 2.5µM* | 0 | 21%[57.1 µM]
CCOC(=O)CC1CCCCN1Cc1nc(-c2ccc(F)c(OC)c2)oc1C (stereo not drawn) | 0% | -3% | -13% | 3.5µM* | 0 | 7%
COc1ccccc1OCCn1c(NC(=O)c2ccccc2)nc2ccccc21 | nt | 4%[57.1 µM] | nt | nt | nt | 36%[57.1 µM]
Cc1cc(C)nc(CCNC(=O)C2CCC(=O)N(Cc3ccccc3F)C2)n1 (stereo not drawn) | 6% | -3% | 2% | -4% | nt | 2%
